# According to PMC7862700, “An all-to-all approach to the identification of sequence-specific readers for epigenetic DNA modifications on cytosine”:
# Tests used:
# Assay in all cases: DAPPL (digital affinity profiling via proximity ligation, sequencing); 10 mM Tris-HCl pH 7.5, 50 mM NaCl, 1 mM DTT, 4% glycerol, room temperature, 30 min; GST-TFs on glutathione beads, 16-mer random dsDNA library, 0.1% formaldehyde crosslink after washing; high values mean tight binding
# FEV = molecular target: T1, FEV (Homo sapiens, UniProt Q99581 1-238); details: protein: recombinant; tags: N-terminal GST; dsDNA, one strand shown
# T1 sequence: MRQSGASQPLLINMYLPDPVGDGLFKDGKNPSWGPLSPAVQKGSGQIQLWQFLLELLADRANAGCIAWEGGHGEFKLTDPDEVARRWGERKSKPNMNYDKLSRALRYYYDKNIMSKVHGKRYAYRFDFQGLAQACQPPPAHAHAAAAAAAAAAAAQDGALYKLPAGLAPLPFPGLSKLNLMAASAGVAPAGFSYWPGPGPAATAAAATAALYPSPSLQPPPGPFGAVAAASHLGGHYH
# Outline: (§1)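 The binding signal reported is, for every hexamer, its read frequency for a factor over its read frequency for the tag-only sample. Reads came from pools of yeast-expressed, GST-fused human transcription factors on glutathione beads, barcoded with DNA and mixed with that sample, which were incubated with 200 nmole of a random double-stranded 16-mer DNA library in Tris/NaCl/DTT/glycerol buffer at room temperature for 30 min. After washing, the pools were crosslinked with 0.1% formaldehyde, proximity-ligated with BsaI/T4 ligase for 1 h at 37 °C, PCR-amplified and sequenced on an Illumina NextSeq500.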
# ETV5 = ETV5 (Homo sapiens, UniProt P41161 1-510); details: protein: recombinant; tags: N-terminal GST; dsDNA, one strand shown
# Sequence of ETV5 (P41161 whole entry): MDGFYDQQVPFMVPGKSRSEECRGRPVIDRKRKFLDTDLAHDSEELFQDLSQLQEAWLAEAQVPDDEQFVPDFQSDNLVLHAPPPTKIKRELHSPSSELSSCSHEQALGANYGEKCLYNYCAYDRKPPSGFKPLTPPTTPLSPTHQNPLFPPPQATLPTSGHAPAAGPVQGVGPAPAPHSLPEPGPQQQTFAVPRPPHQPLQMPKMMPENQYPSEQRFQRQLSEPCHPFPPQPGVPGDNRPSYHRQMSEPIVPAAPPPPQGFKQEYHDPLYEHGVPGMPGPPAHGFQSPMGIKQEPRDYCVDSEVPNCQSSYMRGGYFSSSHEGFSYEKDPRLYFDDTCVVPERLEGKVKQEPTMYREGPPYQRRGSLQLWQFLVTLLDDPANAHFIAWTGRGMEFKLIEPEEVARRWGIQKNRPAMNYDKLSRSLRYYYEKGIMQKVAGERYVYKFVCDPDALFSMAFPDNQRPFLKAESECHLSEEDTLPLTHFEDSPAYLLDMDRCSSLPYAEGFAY
# Outline: as §1
# HSF1 = HSF1 (Homo sapiens, UniProt Q00613 1-529); details: protein: recombinant; tags: N-terminal GST; chain copies: 3; dsDNA, one strand shown
# Sequence of HSF1 (Q00613 whole entry): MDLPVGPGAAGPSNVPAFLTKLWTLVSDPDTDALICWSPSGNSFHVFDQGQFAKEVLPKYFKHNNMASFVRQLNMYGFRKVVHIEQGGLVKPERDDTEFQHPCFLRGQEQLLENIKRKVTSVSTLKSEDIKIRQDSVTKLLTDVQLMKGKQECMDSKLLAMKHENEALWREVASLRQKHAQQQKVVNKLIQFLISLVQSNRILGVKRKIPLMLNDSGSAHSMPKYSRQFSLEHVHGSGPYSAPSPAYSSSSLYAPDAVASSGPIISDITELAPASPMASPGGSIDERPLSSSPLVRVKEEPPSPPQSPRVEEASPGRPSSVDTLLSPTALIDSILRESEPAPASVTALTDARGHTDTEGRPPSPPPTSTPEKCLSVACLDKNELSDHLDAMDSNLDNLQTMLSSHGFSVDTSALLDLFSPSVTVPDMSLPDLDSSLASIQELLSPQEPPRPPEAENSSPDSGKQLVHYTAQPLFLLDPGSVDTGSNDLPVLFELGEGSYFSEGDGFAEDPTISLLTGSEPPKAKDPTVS
# Outline: as §1
# SPIC = molecular target: T2, SPIC (Homo sapiens, UniProt Q8N5J4 1-248); details: protein: recombinant; tags: N-terminal GST; dsDNA, one strand shown
# T2 sequence: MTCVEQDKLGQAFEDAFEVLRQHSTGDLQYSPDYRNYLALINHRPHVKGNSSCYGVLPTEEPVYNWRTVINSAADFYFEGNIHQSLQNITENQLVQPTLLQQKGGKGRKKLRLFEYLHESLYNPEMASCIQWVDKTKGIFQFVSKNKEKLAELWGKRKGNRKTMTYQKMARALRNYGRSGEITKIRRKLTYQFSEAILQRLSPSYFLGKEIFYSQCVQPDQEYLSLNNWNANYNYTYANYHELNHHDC
# Outline: as §1
# ELF4 = ELF4 (Homo sapiens, UniProt Q99607 1-663); details: protein: recombinant; tags: N-terminal GST; dsDNA, one strand shown
# Sequence of ELF4 (Q99607 whole entry): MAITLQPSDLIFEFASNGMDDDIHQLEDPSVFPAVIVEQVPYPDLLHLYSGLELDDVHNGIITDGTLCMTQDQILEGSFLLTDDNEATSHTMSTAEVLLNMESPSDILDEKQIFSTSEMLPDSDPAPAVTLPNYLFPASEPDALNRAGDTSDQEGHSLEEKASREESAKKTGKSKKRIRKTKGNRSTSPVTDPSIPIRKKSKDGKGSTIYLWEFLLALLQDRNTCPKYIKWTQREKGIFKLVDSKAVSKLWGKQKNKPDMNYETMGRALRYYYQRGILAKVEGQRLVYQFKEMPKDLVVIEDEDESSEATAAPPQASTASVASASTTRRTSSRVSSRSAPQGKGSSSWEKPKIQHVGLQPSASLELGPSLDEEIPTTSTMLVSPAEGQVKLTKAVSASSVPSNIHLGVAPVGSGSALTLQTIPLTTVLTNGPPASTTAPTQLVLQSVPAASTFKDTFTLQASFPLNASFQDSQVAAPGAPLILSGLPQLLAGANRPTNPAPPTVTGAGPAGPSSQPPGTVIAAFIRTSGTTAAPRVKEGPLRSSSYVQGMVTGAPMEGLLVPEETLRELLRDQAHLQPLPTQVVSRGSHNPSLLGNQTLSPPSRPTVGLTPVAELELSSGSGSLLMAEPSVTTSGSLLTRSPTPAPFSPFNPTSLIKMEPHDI
# Outline: as §1
# ELK4 = molecular target: T3, ELK4 (Homo sapiens, UniProt P28324-2 1-405); details: protein: recombinant; tags: N-terminal GST; dsDNA, one strand shown
# T3 sequence: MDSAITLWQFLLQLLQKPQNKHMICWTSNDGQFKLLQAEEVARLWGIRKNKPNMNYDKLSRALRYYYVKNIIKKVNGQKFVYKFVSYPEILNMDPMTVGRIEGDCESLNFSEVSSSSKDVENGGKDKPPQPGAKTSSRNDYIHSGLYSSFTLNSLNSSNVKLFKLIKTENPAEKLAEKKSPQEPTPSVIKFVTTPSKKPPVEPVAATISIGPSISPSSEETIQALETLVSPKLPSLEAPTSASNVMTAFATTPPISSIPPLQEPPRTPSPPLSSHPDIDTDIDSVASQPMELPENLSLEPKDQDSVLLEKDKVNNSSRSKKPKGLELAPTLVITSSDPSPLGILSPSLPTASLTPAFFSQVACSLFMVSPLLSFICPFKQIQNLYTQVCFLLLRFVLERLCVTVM
# Outline: as §1
# ETV2 = molecular target: T4, ETV2 (Homo sapiens, UniProt O00321 1-342); details: protein: recombinant; tags: N-terminal GST; dsDNA, one strand shown
# T4 sequence: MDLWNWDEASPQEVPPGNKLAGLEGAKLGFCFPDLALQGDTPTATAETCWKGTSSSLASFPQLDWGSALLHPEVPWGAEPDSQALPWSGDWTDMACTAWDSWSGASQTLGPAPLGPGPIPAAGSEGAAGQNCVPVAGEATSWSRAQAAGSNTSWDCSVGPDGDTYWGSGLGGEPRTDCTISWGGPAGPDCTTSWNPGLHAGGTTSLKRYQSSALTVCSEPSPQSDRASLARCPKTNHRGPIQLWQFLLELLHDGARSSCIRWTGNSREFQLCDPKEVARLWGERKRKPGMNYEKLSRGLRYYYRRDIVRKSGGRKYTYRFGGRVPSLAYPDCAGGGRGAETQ
# Outline: as §1
# ELF3 = molecular target: T5, ELF3 (Homo sapiens, UniProt P78545 1-371); details: protein: recombinant; tags: N-terminal GST; dsDNA, one strand shown
# T5 sequence: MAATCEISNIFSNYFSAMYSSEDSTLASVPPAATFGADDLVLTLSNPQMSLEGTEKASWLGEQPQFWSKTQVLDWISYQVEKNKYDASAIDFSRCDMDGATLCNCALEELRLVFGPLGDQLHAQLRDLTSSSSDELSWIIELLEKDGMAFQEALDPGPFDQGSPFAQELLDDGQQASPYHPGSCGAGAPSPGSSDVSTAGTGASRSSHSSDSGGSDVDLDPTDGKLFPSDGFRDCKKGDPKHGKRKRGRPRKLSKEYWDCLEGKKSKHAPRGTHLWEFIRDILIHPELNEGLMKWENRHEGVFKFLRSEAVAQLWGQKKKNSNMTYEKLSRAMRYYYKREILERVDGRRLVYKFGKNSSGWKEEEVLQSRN
# Outline: as §1
# CRX = CRX (Homo sapiens, UniProt O43186 1-299); details: protein: recombinant; tags: N-terminal GST; dsDNA, one strand shown
# Sequence of CRX (O43186 whole entry): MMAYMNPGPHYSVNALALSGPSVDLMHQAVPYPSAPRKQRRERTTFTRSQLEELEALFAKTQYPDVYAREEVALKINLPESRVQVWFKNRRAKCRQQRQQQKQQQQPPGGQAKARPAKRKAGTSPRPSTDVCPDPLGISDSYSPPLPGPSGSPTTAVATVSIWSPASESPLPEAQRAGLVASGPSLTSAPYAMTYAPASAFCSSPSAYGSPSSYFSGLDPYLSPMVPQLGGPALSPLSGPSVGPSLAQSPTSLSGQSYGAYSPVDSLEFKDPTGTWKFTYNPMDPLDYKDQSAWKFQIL
# Outline: as §1
# ETV1 = ETV1 (Homo sapiens, UniProt P50549 1-477); details: protein: recombinant; tags: N-terminal GST; dsDNA, one strand shown
# Sequence of ETV1 (P50549 whole entry): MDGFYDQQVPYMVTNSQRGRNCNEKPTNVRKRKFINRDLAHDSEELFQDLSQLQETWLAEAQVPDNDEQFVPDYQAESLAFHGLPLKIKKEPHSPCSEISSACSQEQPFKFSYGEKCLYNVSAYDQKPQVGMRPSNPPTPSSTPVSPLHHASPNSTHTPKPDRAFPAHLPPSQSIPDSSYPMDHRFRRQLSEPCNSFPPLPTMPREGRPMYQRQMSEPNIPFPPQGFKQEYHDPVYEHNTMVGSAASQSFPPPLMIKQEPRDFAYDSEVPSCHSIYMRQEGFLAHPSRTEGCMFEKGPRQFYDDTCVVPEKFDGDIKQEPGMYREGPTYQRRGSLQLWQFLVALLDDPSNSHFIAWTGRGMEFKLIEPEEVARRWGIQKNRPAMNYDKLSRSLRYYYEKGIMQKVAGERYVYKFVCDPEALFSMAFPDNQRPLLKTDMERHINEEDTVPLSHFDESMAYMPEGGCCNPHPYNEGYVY
# Outline: as §1
# ERF = molecular target: T6, ERF (Homo sapiens, UniProt P50548 1-548); details: protein: recombinant; tags: N-terminal GST; dsDNA, one strand shown
# T6 sequence: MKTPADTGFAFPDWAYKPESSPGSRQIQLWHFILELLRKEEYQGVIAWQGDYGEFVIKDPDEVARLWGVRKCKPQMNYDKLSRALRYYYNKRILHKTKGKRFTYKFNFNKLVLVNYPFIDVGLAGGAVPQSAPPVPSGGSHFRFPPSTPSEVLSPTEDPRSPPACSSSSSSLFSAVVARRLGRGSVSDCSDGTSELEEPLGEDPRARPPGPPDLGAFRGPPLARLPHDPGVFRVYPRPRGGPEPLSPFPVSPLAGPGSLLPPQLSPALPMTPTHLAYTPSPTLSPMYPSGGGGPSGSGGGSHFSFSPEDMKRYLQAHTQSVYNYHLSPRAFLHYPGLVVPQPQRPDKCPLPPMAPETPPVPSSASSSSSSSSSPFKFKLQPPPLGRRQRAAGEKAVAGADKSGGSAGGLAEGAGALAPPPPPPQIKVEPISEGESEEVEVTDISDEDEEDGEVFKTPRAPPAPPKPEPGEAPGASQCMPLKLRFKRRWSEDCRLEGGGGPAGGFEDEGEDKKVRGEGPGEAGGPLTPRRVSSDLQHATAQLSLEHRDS
# Outline: as §1
# ETV3L = molecular target: T7, ETV3L (Homo sapiens, UniProt Q6ZN32 1-361); details: protein: recombinant; tags: N-terminal GST; dsDNA, one strand shown
# T7 sequence: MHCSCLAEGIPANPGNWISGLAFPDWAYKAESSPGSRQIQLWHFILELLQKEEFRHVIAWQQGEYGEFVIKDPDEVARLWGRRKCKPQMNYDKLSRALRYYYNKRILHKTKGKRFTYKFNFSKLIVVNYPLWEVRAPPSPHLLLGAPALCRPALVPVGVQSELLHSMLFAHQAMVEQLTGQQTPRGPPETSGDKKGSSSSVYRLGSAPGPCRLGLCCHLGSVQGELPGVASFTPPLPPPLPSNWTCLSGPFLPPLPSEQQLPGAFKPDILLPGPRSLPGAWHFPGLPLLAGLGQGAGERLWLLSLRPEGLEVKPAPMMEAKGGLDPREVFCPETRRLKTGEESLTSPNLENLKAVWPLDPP
# Outline: as §1
# ETS2 = molecular target: T8, ETS2 (Homo sapiens, UniProt P15036 1-469); details: protein: recombinant; tags: N-terminal GST; dsDNA, one strand shown
# T8 sequence: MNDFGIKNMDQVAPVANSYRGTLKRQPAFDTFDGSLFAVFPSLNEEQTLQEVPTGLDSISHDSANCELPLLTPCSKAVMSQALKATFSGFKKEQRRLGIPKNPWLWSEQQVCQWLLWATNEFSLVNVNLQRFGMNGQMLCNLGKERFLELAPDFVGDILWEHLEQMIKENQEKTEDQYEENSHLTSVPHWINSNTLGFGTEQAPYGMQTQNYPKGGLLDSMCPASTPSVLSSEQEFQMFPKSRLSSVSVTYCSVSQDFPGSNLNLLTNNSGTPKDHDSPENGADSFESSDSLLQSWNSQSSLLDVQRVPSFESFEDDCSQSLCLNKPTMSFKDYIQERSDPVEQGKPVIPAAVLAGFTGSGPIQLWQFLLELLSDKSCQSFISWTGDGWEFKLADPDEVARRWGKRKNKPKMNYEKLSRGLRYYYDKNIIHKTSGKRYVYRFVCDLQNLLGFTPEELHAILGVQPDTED
# Outline: as §1
# SPDEF = molecular target: T9, SPDEF (Homo sapiens, UniProt O95238 1-335); details: protein: recombinant; tags: N-terminal GST; dsDNA, one strand shown
# T9 sequence: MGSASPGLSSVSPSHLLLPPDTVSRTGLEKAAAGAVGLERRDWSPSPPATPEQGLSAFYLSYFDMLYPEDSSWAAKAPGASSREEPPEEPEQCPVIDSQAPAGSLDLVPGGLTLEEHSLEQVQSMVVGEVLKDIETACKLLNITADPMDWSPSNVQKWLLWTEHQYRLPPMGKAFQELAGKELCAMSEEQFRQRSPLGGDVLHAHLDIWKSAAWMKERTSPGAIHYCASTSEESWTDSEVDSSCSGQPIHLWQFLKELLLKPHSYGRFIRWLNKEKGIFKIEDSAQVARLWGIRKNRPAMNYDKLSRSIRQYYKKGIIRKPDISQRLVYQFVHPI
# Outline: as §1
# ETV7 = molecular target: T10, ETV7 (Homo sapiens, UniProt Q9Y603 1-341); details: protein: recombinant; tags: N-terminal GST; dsDNA, one strand shown
# T10 sequence: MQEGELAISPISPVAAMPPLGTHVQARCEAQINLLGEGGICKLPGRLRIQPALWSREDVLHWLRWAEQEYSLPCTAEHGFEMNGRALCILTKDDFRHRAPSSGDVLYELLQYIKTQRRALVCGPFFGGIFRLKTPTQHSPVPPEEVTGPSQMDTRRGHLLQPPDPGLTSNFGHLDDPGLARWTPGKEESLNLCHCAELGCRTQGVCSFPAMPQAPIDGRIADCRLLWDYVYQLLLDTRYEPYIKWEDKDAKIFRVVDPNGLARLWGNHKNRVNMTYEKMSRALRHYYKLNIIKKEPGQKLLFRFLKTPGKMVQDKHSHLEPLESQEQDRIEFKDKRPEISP
# Outline: as §1
# ELF5 = molecular target: T11, ELF5 (Homo sapiens, UniProt Q9UKW6-2 1-255); details: protein: recombinant; tags: N-terminal GST; dsDNA, one strand shown
# T11 sequence: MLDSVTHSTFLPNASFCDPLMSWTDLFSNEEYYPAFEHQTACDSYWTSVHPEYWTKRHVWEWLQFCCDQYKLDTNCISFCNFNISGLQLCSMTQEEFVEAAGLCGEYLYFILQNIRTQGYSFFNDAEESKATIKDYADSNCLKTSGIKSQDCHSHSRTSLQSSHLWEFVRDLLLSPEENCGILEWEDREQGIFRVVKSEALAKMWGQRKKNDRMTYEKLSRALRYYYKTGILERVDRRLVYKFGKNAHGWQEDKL
# Outline: as §1
# ETV3 = molecular target: T12, ETV3 (Homo sapiens, UniProt P41162-2 1-143); details: protein: recombinant; tags: N-terminal GST; dsDNA, one strand shown
# T12 sequence: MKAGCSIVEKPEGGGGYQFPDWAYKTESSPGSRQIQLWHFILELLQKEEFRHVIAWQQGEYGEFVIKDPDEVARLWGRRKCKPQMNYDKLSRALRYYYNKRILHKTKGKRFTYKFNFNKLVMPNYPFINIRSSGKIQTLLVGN
# Outline: as §1
# ETV6 = ETV6 (Homo sapiens, UniProt P41212 1-452); details: protein: recombinant; tags: N-terminal GST; dsDNA, one strand shown
# Sequence of ETV6 (P41212 whole entry): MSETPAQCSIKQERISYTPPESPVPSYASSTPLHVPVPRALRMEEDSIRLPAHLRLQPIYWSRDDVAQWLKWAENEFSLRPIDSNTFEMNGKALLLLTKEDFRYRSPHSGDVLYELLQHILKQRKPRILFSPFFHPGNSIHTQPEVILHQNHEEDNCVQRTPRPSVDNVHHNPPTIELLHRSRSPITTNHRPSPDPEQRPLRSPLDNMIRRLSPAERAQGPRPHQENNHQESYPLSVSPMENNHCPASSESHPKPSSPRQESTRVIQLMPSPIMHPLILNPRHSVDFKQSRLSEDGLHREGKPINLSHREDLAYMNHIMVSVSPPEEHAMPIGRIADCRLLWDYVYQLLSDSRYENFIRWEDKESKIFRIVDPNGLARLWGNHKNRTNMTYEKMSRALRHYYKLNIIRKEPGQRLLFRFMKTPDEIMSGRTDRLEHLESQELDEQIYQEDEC
# Outline: as §1
sequence,measurement,setting,value
TTCGAG,binding signal,FEV,"1.21 fold enrichment (6-mer frequency, TF over GST control)"
same,binding signal,ETV5,"1.28 fold enrichment (6-mer frequency, TF over GST control)"
same,binding signal,HSF1,"4.43 fold enrichment (6-mer frequency, TF over GST control)"
same,binding signal,SPIC,"1.13 fold enrichment (6-mer frequency, TF over GST control)"
same,binding signal,ELF4,"1.29 fold enrichment (6-mer frequency, TF over GST control)"
same,binding signal,ELK4,"1.26 fold enrichment (6-mer frequency, TF over GST control)"
same,binding signal,ETV2,"1.14 fold enrichment (6-mer frequency, TF over GST control)"
same,binding signal,ELF3,"1.25 fold enrichment (6-mer frequency, TF over GST control)"
same,binding signal,CRX,"1.96 fold enrichment (6-mer frequency, TF over GST control)"
same,binding signal,ETV1,"1.37 fold enrichment (6-mer frequency, TF over GST control)"
same,binding signal,ERF,"1.23 fold enrichment (6-mer frequency, TF over GST control)"
same,binding signal,ETV3L,"1.36 fold enrichment (6-mer frequency, TF over GST control)"
same,binding signal,ETS2,"1.26 fold enrichment (6-mer frequency, TF over GST control)"
same,binding signal,SPDEF,"1.19 fold enrichment (6-mer frequency, TF over GST control)"
same,binding signal,ETV7,"1.18 fold enrichment (6-mer frequency, TF over GST control)"
same,binding signal,ELF5,"1.14 fold enrichment (6-mer frequency, TF over GST control)"
same,binding signal,ETV3,"1.09 fold enrichment (6-mer frequency, TF over GST control)"
same,binding signal,ETV6,"1.28 fold enrichment (6-mer frequency, TF over GST control)"
